Values joined by “and” are separate entries in the source; they are usually repeats but may differ in a detail not shown here. Equal values may be shown once. The panel holds about 83,000 compounds, 20% with a hit somewhere; the sample as a whole holds those more often.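 96-well plates, one dose, 48 hours. Percent growth reported; active if below 10.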 Active and inactive are the calls of the source.

The first assay deals with HT29 colon. In words: NCI-60 one-dose screen, 48 h (100 = growth as untreated, 0 = no growth, -100 = all killed). The conditions noted are these: 10 µM unless noted.
On to `Oc1ccc2ccccc2c1N=Nc1ccccn1`, for which the growth was 20.9% (inactive).

On to `OC(c1cc(-c2ccc(C(F)(F)F)cc2)nc(C(F)(F)F)c1)C1CCCCN1` (configuration not stated), for which the growth is -49.8% (active) and -67.9% (active) and -54.8% (active).

`C/C(=N/NC(N)=S)c1ccc(C)cc1`: the growth was 55.8% (inactive).

`N#Cc1c2ccccc2nc2ccccc12`: the growth was 110% (inactive).

Take `O=C(c1ccccc1)C(Br)[N+](=O)[O-]` (configuration not stated): the growth was 90.5% (inactive).

Regarding `CC(/C=N/NC(N)=S)Cc1ccc(C(C)C)cc1` (configuration not stated), the growth is 47.1% (inactive).

On to `Oc1c(C(Nc2ccccc2)c2ccccc2)ccc2cccnc12` (configuration not stated), for which the growth was 44.5% (inactive).

For the compound `O=C(Cc1nc2cc(Cl)c(Cl)cc2nc1CC(=O)c1cccnc1)c1cccnc1`, the growth is 71.6% (inactive).

`COc1cccc2c1C(=O)c1c(O)c3c(c(O)c1C2=O)C[C@@](O)(C(=O)CO)C[C@@H]3OC1CC(OC(C)=O)C(OC(C)=O)C(C)O1` (some centres not stated): the growth is -59% (active).

Turning to `O=[N+]([O-])c1ccc([I+]c2ccccc2)cc1`, the growth was -55.8% (active).

For the compound `O=C1C=CC(=O)N1c1ccccc1`, the growth was 103% (inactive).

Take `O=[N+]([O-])CC(O)c1ccccc1` (configuration not stated): the growth was 113% (inactive).

For the compound `CCCCCCCCCCCCNCCCc1ccccc1`, the growth is 7.89% (active).

For the compound `CCN(CC)CCNc1ccc([N+](=O)[O-])c2sc3ccccc3c(=O)c12`, the growth was 9.13% (active).

Regarding `COc1cc(NC(=O)C2=C(C)NC(C)=C(C(=O)Nc3cc(OC)c(Cl)cc3OC)C2c2cccc([N+](=O)[O-])c2)c(OC)cc1Cl`, the growth is 40.6% (inactive).

In the case of `CCN(CC)CCNC(Cc1ccccc1)c1ccc(OCc2ccccc2)cc1` (configuration not stated), the growth was 15.4% (inactive).

As for `c1ccc(C2NCCNC2c2ccccc2)cc1` (configuration not stated), the growth was 101% (inactive).

In the case of `COC(=O)Nc1nc2ccc(C3(c4ccc(F)cc4)OCCO3)cc2[nH]1`, the growth was 0.785% (active).

Consider `O=[N+]([O-])c1ccc(Oc2ccccc2Cl)c([N+](=O)[O-])c1`, for which the growth is 90.2% (inactive).

Regarding `O=C(O)c1ccc2c(c1)C(=O)c1ccccc1C2=O`, the growth was 108% (inactive).

`C=C(C(N)=O)C(N)C(=O)O` (configuration not stated): the growth is 100% (inactive).

`CCC[CH2][Sn]1([CH2]CCC)[O]C2C(CO)OC(n3ccc(N)nc3=O)C2[O]1` (configuration not stated): the growth was -69.8% (active).

`COc1cc2c(c(OC)c1OC)-c1ccc(NCc3ccccc3)c(=O)cc1[C@@H](NC(C)=O)CC2`: the growth was -8.12% (active).

As for `CCN1CCCC(Nc2cc(C)nc(/N=C(/N)Nc3ccc(Cl)c(Cl)c3)n2)C1` (configuration not stated), the growth is -46.9% (active).

As for `CN=C(N)N/N=C(\c1ccccc1)c1ccc(Br)cc1`, the growth is -7.67% (active).

Regarding `O=C(NOC(=O)c1ccccc1)c1ccccc1`, the growth is 110% (inactive).

As for `O=[n+]1c2ccccc2n([O-])c2cc(Cl)ccc21`, the growth is 74.1% (inactive).

With `C(=N\Nc1ccc2ccccc2n1)/c1ccccn1`, the growth was 32.1% (inactive).

Consider `O=C(CCl)N1c2ccccc2Sc2c1ccc1ccccc21`, for which the growth was 69.4% (inactive).

For `CC(C)c1ccc(Nc2n[nH]c(=S)s2)cc1`, the growth was 76.1% (inactive).

The next assay has as its system SNB-75 CNS. The assay is described as above. Particulars: 10 µM unless noted.
Consider `Oc1ccc2ccccc2c1N=Nc1ccccn1`, for which the growth was 59.1% (inactive).

As to `OC(c1cc(-c2ccc(C(F)(F)F)cc2)nc(C(F)(F)F)c1)C1CCCCN1` (configuration not stated), the growth was 18.6% (inactive) and -18% (active) and 46.3% (inactive).

Regarding `C/C(=N/NC(N)=S)c1ccc(C)cc1`, the growth was 92.9% (inactive).

On to `N#Cc1c2ccccc2nc2ccccc12`, for which the growth is 97.8% (inactive).

For the compound `O=C1CSC(=S)N1Cc1cccnc1`, the growth is 83.3% (inactive).

For `CC(/C=N/NC(N)=S)Cc1ccc(C(C)C)cc1` (configuration not stated), the growth was 71.4% (inactive).

As to `O=C(Cc1nc2cc(Cl)c(Cl)cc2nc1CC(=O)c1cccnc1)c1cccnc1`, the growth was 88.4% (inactive).

Consider `COc1cccc2c1C(=O)c1c(O)c3c(c(O)c1C2=O)C[C@@](O)(C(=O)CO)C[C@@H]3OC1CC(OC(C)=O)C(OC(C)=O)C(C)O1` (some centres not stated), for which the growth was -30.9% (active).

As to `O=[N+]([O-])CC(O)c1ccccc1` (configuration not stated), the growth is 91.6% (inactive).

In the case of `CCCCCCCCCCCCNCCCc1ccccc1`, the growth is 64.7% (inactive).

As for `CCN(CC)CCNc1ccc([N+](=O)[O-])c2sc3ccccc3c(=O)c12`, the growth is 34.8% (inactive).

Consider `O/N=C1\c2ccccc2-c2ccc(F)cc21`, for which the growth was 91.1% (inactive).

For `CCN(CC)CCNC(Cc1ccccc1)c1ccc(OCc2ccccc2)cc1` (configuration not stated), the growth is 71.4% (inactive).

Regarding `c1ccc(C2NCCNC2c2ccccc2)cc1` (configuration not stated), the growth was 87.5% (inactive).

Consider `COC(=O)Nc1nc2ccc(C3(c4ccc(F)cc4)OCCO3)cc2[nH]1`, for which the growth is 10.3% (inactive).

On to `O=[N+]([O-])c1ccc(Oc2ccccc2Cl)c([N+](=O)[O-])c1`, for which the growth was 83.2% (inactive).

For the compound `C=C(C(N)=O)C(N)C(=O)O` (configuration not stated), the growth was 108% (inactive).

Take `CCC[CH2][Sn]1([CH2]CCC)[O]C2C(CO)OC(n3ccc(N)nc3=O)C2[O]1` (configuration not stated): the growth is -21.2% (active).

For the compound `CCN1CCCC(Nc2cc(C)nc(/N=C(/N)Nc3ccc(Cl)c(Cl)c3)n2)C1` (configuration not stated), the growth is -76.8% (active).

`O=C(NOC(=O)c1ccccc1)c1ccccc1`: the growth is 108% (inactive).

As to `O=C(CCl)N1c2ccccc2Sc2c1ccc1ccccc21`, the growth was 60.2% (inactive).

Regarding `CC(C)c1ccc(Nc2n[nH]c(=S)s2)cc1`, the growth was 92.3% (inactive).

The values are drawn from PubChem BioAssay (NCI).
